The structures appear in SMILES notation. Among all 2,200 compounds or so, about 1,500 (68%) were called active. Rule as the data show it: active = inhibition above about 23%; inactive = the rest. The set was probably picked from earlier hits. Not all results are given here.

Sequence of Perilipin-5 (Homo sapiens) + 1-acylglycerol-3-phosphate O-acyltransferase ABHD5 (Homo sapiens) (Q00G26 whole entry, looked up): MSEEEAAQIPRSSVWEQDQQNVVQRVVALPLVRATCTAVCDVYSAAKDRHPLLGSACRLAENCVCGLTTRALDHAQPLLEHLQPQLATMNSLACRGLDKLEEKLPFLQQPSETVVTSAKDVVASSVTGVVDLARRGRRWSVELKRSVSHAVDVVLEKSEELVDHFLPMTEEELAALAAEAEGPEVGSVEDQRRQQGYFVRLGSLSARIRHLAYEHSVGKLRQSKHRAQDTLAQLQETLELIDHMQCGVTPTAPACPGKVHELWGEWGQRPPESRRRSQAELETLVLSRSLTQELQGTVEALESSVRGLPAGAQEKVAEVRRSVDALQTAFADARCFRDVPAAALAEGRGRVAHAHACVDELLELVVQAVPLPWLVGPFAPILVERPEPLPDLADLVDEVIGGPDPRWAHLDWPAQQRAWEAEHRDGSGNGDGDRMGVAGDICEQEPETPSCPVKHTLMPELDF
Sequence of Perilipin-5 (Homo sapiens) + 1-acylglycerol-3-phosphate O-acyltransferase ABHD5 (Homo sapiens) (Q8WTS1 whole entry, looked up): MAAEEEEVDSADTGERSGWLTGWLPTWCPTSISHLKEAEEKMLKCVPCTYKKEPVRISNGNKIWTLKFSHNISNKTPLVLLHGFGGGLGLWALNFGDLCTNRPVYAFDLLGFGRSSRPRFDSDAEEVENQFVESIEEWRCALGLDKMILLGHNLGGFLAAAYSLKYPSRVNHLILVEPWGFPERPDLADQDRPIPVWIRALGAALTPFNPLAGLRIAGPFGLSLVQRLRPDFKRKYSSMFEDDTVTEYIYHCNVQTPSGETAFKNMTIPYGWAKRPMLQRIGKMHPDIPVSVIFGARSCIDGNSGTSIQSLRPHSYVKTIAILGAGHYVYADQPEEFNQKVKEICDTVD

This test has as its target Perilipin-5 (Homo sapiens) + 1-acylglycerol-3-phosphate O-acyltransferase ABHD5 (Homo sapiens) (UniProt Q00G26+Q8WTS1). The test can be described thus: ABHD5-PLIN5 interaction inhibitors, confirmation, biochemical, luminescence (AID 651612).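 Also: 0% = DMSO vehicle wells.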 Conditions: at 4 µM, hits give high values.
What is called inhibition is the change of the read-out against control, counted positive when it falls. Regarding `COCCN(CCOC)c1nc(N)c2c(N)nc3c(c2c1C#N)CC(=O)N3Cc1ccc(Cl)cc1`, the inhibition was 32.1% (active).
For `O=C1/C(=C\c2ccc(O)cc2)CCC1CNc1ccc(Cl)cc1` (configuration not stated) the value was 25.6% (active).
For `Cc1[nH]c(=O)c(C(=O)/C=C/c2ccccc2)c2c1CCCC2` the value was 56.5% (active).
Turning to `CC1(Oc2ccccc2-c2ccno2)CCN(Cc2ccc(-c3ccccc3)o2)C1` (configuration not stated), the inhibition is 16.2% (inactive).
For `Cc1cccc(C)c1NC(=O)C(c1cccc2ccccc12)n1c(=O)c(-c2ccco2)nc2ccccc21` (configuration not stated) the value was 53% (active).
`OC(CNCC1CCCO1)Cn1c2ccc(Br)cc2c2cc(Br)ccc21` (configuration not stated): the inhibition was 12.6% (inactive).
Under `Cc1cccc(NC(=O)c2ccc3nsnc3c2)c1C` stands 2.22% (inactive); under `Cc1ccc(-n2nc(-c3ccco3)cc2C(=O)NCc2cccnc2)cc1`, 38.1% (active).
`O=C(/C(=C/c1cccc(Cl)c1)c1nc2ccccc2[nH]1)c1ccccc1`: the inhibition is 98.9% (active).
For `O=C(CCN1CCc2ccccc2C(O)(c2ccccc2)C1)c1ccc2c(c1)OCCO2` (configuration not stated) the value was 51.6% (active).
For `COc1ccc2sc(-c3ccccc3OC)c(-c3ccc(OCCN4CCCC4)cc3)c2c1` the value was 15.5% (inactive).
Under `Cc1ccc(SC(CC(=O)c2ccc(C(C)(C)C)cc2)C(=O)O)cc1` (configuration not stated) stands 36.4% (active).
Turning to `COc1ccccc1-n1nnnc1S(=O)(=O)Cc1ccc(Cl)cc1`, the inhibition was 49.7% (active).
In the case of `O=C(N/N=C/C=C/c1ccco1)c1cccs1`, the inhibition is 40.2% (active).
For `COC(=O)C1(C)NC(c2ccccc2OC)C2C(=O)N(c3ccccc3)C(=O)C21` (configuration not stated) the value was -5.37% (inactive).
For `COC(C/C=C/C(=O)[C@@H](C)OCc1ccccc1)OC` the value was 41.6% (active).
For `Cc1ccc(NC(=O)c2cc(-c3ccc(C)o3)nc3ccccc23)nc1` the value was 24% (active); for `COc1ccc(N/C=C(\C2OC(=O)c3ccccc32)[N+](=O)[O-])cc1` (configuration not stated), 9.16% (inactive); for `Cn1sc(=O)c2cc(S(=O)(=O)NC3CC3)ccc21`, 34.2% (active).
As for `O=C(NCCOCc1ccc(Cl)cc1)c1ncn[nH]1`, the inhibition was 6.41% (inactive).
For `NC(=O)c1nsc(C(=O)N(CC(=O)NCc2ccc(F)cc2)Cc2ccco2)c1N` the value was 4.49% (inactive).
Under `C=C(C)C(=O)O[C@H]1C/C(C)=C\C(=O)/C=C(\C)[C@H](O)[C@@H]2OC(=O)C(=C)[C@@H]21` stands 45.7% (active).
For `CC1Cc2ccccc2N1CC(=O)Nc1ccc(S(N)(=O)=O)cc1` (configuration not stated) the value was 7.58% (inactive); for `CCN1CCC(O)(/C=C/c2ccc(C)cc2)C(C(=O)/C=C/c2ccc(C)cc2)C1` (configuration not stated), 90.5% (active); for `C=C1C(=O)[C@]23C[C@H]1CCC2[C@@]1(C)C(C[C@@H]3O)[C@](C)(C(=O)O)CC[C@@H]1O` (some centres not stated), 34.6% (active).
In the case of `CC1=CC(C)(C)Nc2ccc(OC(=O)CN3C(=O)C4CCCCC4C3=O)cc21` (configuration not stated), the inhibition is 83.2% (active).
For `O=C(Nc1ccccc1Cl)/C(Cl)=C(\Cl)S(=O)c1ccccc1` (configuration not stated) the value was 101% (active); for `COc1ccc(-n2cc(CNC3CCOCC3)c(-c3cccc(F)c3)n2)cc1`, 2.9% (inactive).
Under `Cc1nc2sc(C(c3ccco3)N3CCOCC3)c(O)n2n1` (configuration not stated) stands 5.85% (inactive).
Under `O=C(NNc1ccccn1)c1ccc(Cl)nc1` stands 2.34% (inactive); under `O=C1C(Cl)=C(Oc2ccccc2)C(=O)c2ccccc21`, 85.3% (active).
For the compound `COc1ccc(-c2cc(C(F)(F)F)nc(S(C)(=O)=O)n2)cc1OC`, the inhibition is 52.6% (active).
For `Nc1cccc(OCCCCCOc2cccc(N)c2)c1` the value was 3.48% (inactive).
Under `O=C(/C=C/c1ccc(Cl)c([N+](=O)[O-])c1)c1ccc(O)cc1` stands 90.2% (active); under `COC(=O)c1nc(NC(=O)c2ccc(C(C)(C)C)cc2)n[nH]1`, 10.3% (inactive); under `Cc1ccc2nc(-c3ccco3)c(Cc3cccc(Cl)c3)n2c1`, 26.5% (active).
For `O=C1C=CC(=O)N1c1ccc(N2CCCCC2)cc1` the value was 36.2% (active); for `Cc1cc2c(c(=O)n1Cc1ccco1)C(c1ccccc1)C(C#N)=C(N)O2` (configuration not stated), 19% (inactive).
With `O=C(NC1CCCCC1)C(c1cc2ccccc2o1)n1c(=O)c(-c2ccco2)nc2ccccc21` (configuration not stated), the inhibition was 80.4% (active).
Under `O=C(Nc1ccccc1)c1nnsc1S(=O)(=O)c1ccc(Cl)cc1` stands 64.1% (active); under `CC(=O)c1ccc(NC(=O)CCc2nnc3ccc(NCc4ccco4)nn23)cc1`, 9.27% (inactive); under `O=C1C=C(c2ccc(Cl)cc2)C(=O)N1Nc1ccccc1`, 102% (active).
For `COc1ccccc1C1/C(=C(/O)c2ccc(C)cc2)C(=O)C(=O)N1Cc1ccco1` (configuration not stated) the value was 2.17% (inactive).
Regarding `Cc1cc(C)c(NC(=O)C[N+](C)(C)CC(O)COc2cccc3ccccc23)c(C)c1` (configuration not stated), the inhibition is 22.2% (active).
For `CC(=O)N(c1ccc2oc(=O)sc2c1)S(=O)(=O)c1ccc(C)cc1` the value was -52.7% (inactive); for `CC(C)(C)C1C/C(=C/c2ccco2)C(=O)/C(=C/c2ccco2)C1` (configuration not stated), 77.8% (active); for `Cc1cc(C)nc(S/C=C/C(=O)c2ccccc2)n1`, 96.8% (active).
For `Cc1cccc(C=CC(=O)c2ccc(Cl)cc2)c1`, the inhibition was 84.9% (active).
For `CCN1/C(=C\c2ccc3ccccc3[n+]2CC)Sc2cc(C)ccc21` the value was 16.8% (inactive); for `N#Cc1ccccc1S(=O)(=O)N1CCN(Cc2c(O)ccc3ccccc23)CC1`, 53% (active).
For `Cc1nnnn1/C(=C\c1ccccc1)C(=O)OCC(=O)N1CC2(C)CC1CC(C)(C)C2` (configuration not stated) the value was 54.9% (active).
Under `N#Cc1ccc(C(C(=O)NCc2ccccc2)n2c(=O)c(-c3ccco3)nc3ccccc32)cc1` (configuration not stated) stands 91.9% (active).
With `O=c1[nH][nH]c2c1[C@H](c1ccc(Cl)cc1)O[C@H](CCc1ccccc1)C2`, the inhibition was 2.53% (inactive).
With `CC1(C(=O)NCc2cccc3ccccc23)CCN1Cc1ccc(-c2ccccc2)o1` (configuration not stated), the inhibition was 16.1% (inactive).
Under `CCC(C(=O)OCCN(CC)CC)c1ccccc1` (configuration not stated) stands 79.4% (active).
For `O=C1/C(=C\c2ccc([N+](=O)[O-])cc2)CS(=O)(=O)C/C1=C/c1ccc([N+](=O)[O-])cc1` the value was 103% (active); for `CC1(C)CCSC(/C=C/c2ccccc2)=N1`, 77.3% (active).

These data come from PubChem BioAssay AID651612 (The Scripps Research Institute Molecular Screening Center, 2012).
